Data as given in ChEMBL document CHEMBL1961873, “Compounds: GSK PKIS; Assays: Nanosyn kinase panel” (2012).

Columns and labels:
[1] = biological target: Serine/threonine-protein kinase MARK2 (Homo sapiens) (UniProt Q7KZI7); settings: at 1 µM
[2] = biological target: PAS domain-containing serine/threonine-protein kinase (Homo sapiens) (UniProt Q96RG2); settings: at 0.1 µM
[3] = biological target: PAS domain-containing serine/threonine-protein kinase (Homo sapiens) (UniProt Q96RG2); settings: at 1 µM
[4] = biological target: Phosphorylase b kinase gamma catalytic chain, skeletal muscle/heart isoform (Homo sapiens) (UniProt Q16816); settings: at 0.1 µM
Chain of Phosphorylase b kinase gamma catalytic chain, skeletal muscle/heart isoform (Homo sapiens) (Q16816 whole entry, looked up, canonical isoform): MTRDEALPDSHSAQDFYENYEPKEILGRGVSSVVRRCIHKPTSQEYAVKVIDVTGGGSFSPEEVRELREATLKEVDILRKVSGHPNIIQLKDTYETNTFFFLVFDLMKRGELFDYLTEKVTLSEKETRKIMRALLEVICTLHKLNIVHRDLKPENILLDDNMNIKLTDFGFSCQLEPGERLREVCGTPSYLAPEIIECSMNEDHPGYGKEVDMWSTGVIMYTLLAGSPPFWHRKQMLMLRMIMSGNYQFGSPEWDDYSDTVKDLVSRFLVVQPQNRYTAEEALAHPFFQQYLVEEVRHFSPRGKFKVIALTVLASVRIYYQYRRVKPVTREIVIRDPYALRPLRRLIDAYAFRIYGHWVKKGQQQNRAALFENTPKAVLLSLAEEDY

[5] = biological target: Phosphorylase b kinase gamma catalytic chain, skeletal muscle/heart isoform (Homo sapiens) (UniProt Q16816); settings: at 1 µM
[6] = biological target: T1, Phosphorylase b kinase gamma catalytic chain, liver/testis isoform (Homo sapiens) (UniProt P15735); settings: at 0.1 µM
T1 sequence (whole entry): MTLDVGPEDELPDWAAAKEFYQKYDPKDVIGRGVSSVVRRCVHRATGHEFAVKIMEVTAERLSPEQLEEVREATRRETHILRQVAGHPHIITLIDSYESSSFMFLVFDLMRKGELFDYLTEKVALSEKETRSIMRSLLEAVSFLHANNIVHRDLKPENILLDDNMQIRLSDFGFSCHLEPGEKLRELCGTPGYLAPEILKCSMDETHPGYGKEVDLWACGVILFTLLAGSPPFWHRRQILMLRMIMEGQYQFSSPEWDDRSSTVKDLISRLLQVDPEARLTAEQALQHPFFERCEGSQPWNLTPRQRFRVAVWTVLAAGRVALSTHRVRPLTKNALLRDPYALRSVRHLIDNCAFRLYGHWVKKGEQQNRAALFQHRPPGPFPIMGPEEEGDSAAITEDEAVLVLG

[7] = biological target: T1, Phosphorylase b kinase gamma catalytic chain, liver/testis isoform (Homo sapiens); settings: at 1 µM
[8] = biological target: Serine/threonine-protein kinase pim-1 (Homo sapiens) (UniProt P11309); settings: at 0.1 µM
Chain of Serine/threonine-protein kinase pim-1 (Homo sapiens) (P11309 whole entry, looked up): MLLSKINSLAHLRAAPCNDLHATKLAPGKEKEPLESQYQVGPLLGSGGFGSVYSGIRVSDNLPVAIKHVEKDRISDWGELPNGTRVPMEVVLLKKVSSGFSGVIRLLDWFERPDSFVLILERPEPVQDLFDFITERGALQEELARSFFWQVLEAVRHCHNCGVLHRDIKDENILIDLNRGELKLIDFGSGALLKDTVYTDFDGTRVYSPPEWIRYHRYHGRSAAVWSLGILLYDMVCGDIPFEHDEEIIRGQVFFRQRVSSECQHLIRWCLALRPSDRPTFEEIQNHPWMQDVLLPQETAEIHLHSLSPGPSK

[9] = biological target: Serine/threonine-protein kinase pim-1 (Homo sapiens) (UniProt P11309); settings: at 1 µM
[10] = biological target: Serine/threonine-protein kinase pim-2 (Homo sapiens) (UniProt Q9P1W9); settings: at 0.1 µM
Chain of Serine/threonine-protein kinase pim-2 (Homo sapiens) (Q9P1W9 whole entry, looked up): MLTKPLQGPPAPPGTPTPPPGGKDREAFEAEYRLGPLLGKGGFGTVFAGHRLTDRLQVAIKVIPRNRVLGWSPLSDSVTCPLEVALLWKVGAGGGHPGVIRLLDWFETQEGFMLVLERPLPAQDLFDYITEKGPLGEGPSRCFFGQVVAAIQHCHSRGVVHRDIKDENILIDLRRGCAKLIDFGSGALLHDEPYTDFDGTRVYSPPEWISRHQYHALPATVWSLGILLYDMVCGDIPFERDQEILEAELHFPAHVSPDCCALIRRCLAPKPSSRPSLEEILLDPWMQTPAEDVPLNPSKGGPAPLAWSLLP

[11] = biological target: Serine/threonine-protein kinase pim-2 (Homo sapiens) (UniProt Q9P1W9); settings: at 1 µM
[12] = biological target: Serine/threonine-protein kinase pim-3 (Homo sapiens) (UniProt Q86V86); settings: at 0.1 µM
[13] = biological target: Serine/threonine-protein kinase pim-3 (Homo sapiens) (UniProt Q86V86); settings: at 1 µM
[14] = biological target: T2, MAP kinase-activated protein kinase 5 (Homo sapiens) (UniProt Q8IW41); settings: at 0.1 µM
T2 sequence (whole entry): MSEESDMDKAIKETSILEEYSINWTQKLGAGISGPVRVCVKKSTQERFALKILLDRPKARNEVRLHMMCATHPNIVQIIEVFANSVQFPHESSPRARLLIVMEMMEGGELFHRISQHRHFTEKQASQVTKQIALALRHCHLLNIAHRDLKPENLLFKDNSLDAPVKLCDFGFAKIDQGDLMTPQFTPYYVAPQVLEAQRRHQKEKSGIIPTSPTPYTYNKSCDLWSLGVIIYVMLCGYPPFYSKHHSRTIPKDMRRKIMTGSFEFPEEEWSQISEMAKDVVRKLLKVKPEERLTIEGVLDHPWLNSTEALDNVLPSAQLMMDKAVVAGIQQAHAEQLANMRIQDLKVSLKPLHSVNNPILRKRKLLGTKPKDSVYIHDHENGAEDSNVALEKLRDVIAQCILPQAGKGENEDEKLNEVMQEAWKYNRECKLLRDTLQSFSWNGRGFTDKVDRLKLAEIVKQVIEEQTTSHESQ

[15] = biological target: T2, MAP kinase-activated protein kinase 5 (Homo sapiens); settings: at 1 µM
[16] = biological target: Serine/threonine-protein kinase SIK1 (Homo sapiens) (UniProt P57059); settings: at 0.1 µM
Chain of Serine/threonine-protein kinase SIK1 (Homo sapiens) (P57059 whole entry): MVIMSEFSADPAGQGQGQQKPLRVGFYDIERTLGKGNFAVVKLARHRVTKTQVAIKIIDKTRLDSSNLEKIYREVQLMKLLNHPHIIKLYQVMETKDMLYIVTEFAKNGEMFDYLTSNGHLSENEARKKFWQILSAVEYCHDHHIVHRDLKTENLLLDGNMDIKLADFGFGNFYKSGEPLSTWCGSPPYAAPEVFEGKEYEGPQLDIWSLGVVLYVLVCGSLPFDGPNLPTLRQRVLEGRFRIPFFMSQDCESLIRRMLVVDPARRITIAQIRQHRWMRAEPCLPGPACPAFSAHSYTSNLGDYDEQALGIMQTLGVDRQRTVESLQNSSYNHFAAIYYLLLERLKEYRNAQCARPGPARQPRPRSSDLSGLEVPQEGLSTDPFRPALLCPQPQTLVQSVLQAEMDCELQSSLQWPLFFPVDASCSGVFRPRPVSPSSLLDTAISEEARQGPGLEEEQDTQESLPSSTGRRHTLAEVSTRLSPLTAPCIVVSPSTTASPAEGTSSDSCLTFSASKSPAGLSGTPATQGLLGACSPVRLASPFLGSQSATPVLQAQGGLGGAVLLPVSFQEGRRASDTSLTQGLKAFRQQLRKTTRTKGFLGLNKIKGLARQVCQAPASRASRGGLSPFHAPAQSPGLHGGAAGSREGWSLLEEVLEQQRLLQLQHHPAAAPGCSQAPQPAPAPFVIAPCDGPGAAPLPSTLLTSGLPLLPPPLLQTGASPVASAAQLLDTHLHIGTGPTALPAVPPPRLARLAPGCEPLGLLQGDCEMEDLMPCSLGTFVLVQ

[17] = biological target: Serine/threonine-protein kinase SIK1 (Homo sapiens) (UniProt P57059); settings: at 1 µM
[18] = biological target: Serine/threonine-protein kinase SIK2 (Homo sapiens) (UniProt Q9H0K1); settings: at 0.1 µM
[19] = biological target: Serine/threonine-protein kinase SIK2 (Homo sapiens) (UniProt Q9H0K1); settings: at 1 µM
[20] = biological target: T3, Serine/threonine-protein kinase TBK1 (Homo sapiens) (UniProt Q9UHD2); settings: at 0.1 µM;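 further: values are the mean TBK1 inhibition, taken from the GSK PKIS screening data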
T3 sequence (whole entry): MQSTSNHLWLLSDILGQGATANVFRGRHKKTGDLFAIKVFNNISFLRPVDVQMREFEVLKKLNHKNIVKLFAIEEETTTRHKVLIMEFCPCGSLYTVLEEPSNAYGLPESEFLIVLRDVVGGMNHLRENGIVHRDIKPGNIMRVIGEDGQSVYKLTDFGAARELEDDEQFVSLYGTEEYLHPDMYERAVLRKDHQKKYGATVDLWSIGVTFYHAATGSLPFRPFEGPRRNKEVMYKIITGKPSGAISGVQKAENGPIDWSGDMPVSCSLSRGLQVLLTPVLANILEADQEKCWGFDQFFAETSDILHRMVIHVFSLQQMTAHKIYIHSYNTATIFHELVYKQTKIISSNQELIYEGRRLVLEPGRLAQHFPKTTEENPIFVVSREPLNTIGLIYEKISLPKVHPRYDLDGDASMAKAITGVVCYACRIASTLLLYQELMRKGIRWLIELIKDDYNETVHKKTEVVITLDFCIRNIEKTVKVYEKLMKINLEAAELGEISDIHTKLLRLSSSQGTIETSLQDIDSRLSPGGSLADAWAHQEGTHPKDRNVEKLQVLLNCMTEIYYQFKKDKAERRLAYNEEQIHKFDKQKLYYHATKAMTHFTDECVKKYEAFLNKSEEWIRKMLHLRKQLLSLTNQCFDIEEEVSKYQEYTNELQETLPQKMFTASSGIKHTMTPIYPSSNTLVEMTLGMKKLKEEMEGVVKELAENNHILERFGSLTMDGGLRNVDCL

Chain of Serine/threonine-protein kinase MARK2 (Homo sapiens) (Q7KZI7 whole entry, the tested form may be a part): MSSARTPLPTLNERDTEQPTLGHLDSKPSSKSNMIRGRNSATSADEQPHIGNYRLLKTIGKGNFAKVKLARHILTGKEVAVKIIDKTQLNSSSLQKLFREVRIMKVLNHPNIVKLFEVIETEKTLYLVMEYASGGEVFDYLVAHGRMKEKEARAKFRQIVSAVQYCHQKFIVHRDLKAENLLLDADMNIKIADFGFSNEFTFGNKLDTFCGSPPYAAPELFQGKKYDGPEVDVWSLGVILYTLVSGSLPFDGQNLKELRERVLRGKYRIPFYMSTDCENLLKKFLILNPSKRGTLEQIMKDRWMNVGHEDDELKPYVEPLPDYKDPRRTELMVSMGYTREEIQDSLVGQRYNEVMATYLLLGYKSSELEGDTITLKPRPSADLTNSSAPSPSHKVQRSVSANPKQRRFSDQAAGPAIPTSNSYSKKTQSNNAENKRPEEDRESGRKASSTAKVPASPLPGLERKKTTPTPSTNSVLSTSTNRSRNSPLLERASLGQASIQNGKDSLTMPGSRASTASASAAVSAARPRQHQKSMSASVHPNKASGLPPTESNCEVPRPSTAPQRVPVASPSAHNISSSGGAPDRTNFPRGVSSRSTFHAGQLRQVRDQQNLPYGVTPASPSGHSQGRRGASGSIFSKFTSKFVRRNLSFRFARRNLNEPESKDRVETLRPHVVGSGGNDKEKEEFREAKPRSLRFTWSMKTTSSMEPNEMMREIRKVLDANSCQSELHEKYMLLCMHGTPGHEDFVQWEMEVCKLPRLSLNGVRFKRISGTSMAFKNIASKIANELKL
Chain of PAS domain-containing serine/threonine-protein kinase (Homo sapiens) (Q96RG2 whole entry, the tested form may be a part, canonical isoform): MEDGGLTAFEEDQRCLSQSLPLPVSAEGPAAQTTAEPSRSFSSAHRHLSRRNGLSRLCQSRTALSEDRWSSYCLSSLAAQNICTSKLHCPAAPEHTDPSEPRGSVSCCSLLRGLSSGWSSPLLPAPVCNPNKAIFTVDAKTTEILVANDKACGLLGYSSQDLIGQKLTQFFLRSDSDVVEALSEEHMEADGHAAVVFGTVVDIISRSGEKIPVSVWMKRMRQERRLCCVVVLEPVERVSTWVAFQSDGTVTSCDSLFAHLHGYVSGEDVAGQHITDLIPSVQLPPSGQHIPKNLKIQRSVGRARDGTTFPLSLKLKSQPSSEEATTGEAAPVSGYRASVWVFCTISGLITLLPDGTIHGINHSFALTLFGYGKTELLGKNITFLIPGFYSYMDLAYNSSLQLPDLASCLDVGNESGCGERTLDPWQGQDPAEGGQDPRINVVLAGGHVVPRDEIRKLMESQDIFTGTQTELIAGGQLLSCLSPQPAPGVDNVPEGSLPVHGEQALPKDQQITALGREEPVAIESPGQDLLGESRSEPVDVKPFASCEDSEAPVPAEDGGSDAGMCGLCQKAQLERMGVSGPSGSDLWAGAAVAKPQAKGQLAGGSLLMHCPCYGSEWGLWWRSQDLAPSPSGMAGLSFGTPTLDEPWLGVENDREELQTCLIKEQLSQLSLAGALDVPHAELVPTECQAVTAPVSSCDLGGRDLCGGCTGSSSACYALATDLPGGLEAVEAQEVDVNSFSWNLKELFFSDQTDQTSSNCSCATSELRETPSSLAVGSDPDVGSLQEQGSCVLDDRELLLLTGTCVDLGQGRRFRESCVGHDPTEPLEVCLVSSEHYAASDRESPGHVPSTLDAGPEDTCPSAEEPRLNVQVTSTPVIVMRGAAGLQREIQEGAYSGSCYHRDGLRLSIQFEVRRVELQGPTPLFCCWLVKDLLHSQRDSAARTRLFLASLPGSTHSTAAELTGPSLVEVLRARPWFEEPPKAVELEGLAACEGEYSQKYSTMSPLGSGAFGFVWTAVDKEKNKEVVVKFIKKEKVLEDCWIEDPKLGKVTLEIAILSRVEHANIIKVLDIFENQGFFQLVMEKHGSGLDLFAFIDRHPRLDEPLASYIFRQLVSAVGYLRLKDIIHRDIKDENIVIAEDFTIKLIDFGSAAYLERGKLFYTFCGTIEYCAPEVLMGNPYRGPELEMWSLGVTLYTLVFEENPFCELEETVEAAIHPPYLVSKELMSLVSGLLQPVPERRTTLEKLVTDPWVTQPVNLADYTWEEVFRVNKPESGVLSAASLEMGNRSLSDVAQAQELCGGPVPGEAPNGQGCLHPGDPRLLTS

CCN(CC)S(=O)(=O)c1ccc(OC)c(Nc2ncc(-c3ccccc3)o2)c1
inhibition [1]: 0.33%
inhibition [2]: 1.24%
inhibition [3]: 1.76%
inhibition [4]: -0.59%
inhibition [5]: 12.3%
inhibition [6]: 2.23%
inhibition [7]: 2.3%
inhibition [8]: 1.35%
inhibition [9]: 0.97%
inhibition [10]: -0.31%
inhibition [11]: 0.18%
inhibition [12]: 2.06%
inhibition [13]: 3.12%
inhibition [14]: 0.51%
inhibition [15]: 0.24%
inhibition [16]: 1.24%
inhibition [17]: 6.72%
inhibition [18]: 3.3%
inhibition [19]: 2.83%
inhibition [20]: 1.32%

CC(C)COC(=O)c1ccc2c(c1)/C(=C/Nc1ccc(S(N)(=O)=O)cc1)C(=O)N2
inhibition [1]: 70.5%
inhibition [2]: 0.36%
inhibition [3]: 2.64%
inhibition [4]: 12.2%
inhibition [5]: 50.5%
inhibition [6]: -1.63%
inhibition [7]: 16.4%
inhibition [8]: 3.92%
inhibition [9]: 27.8%
inhibition [10]: 0.83%
inhibition [11]: 5.85%
inhibition [12]: 8.76%
inhibition [13]: 48.8%
inhibition [14]: -0.6%
inhibition [15]: 1.18%
inhibition [16]: 2.01%
inhibition [17]: 72.2%
inhibition [18]: 4.76%
inhibition [19]: 39.7%
inhibition [20]: 38.1%

CCn1c(-c2nonc2N)nc2cnc(Oc3cccc(NC(=O)c4ccc(N(C)C)cc4)c3)cc21
inhibition [1]: 11%
inhibition [2]: -0.49%
inhibition [3]: 1.54%
inhibition [4]: -0.31%
inhibition [5]: 2.21%
inhibition [6]: 1.21%
inhibition [7]: -0.74%
inhibition [8]: 0.69%
inhibition [9]: 8.74%
inhibition [10]: -0.19%
inhibition [11]: 1.39%
inhibition [12]: -0.12%
inhibition [13]: 1.67%
inhibition [14]: 0.33%
inhibition [15]: -1.26%
inhibition [16]: 1.57%
inhibition [17]: 2.47%
inhibition [18]: 4.79%
inhibition [19]: 4.74%
inhibition [20]: 0.53%

CCCN(CCS(C)(=O)=O)Cc1ccc(-c2ccc3ncnc(Nc4ccc(OCc5cccc(F)c5)c(Cl)c4)c3c2)o1
inhibition [1]: -0.2%
inhibition [2]: 0.15%
inhibition [3]: -0.42%
inhibition [4]: 1.09%
inhibition [5]: 2.68%
inhibition [6]: 1.93%
inhibition [7]: 1.35%
inhibition [8]: 0.83%
inhibition [9]: 0.67%
inhibition [10]: -0.45%
inhibition [11]: 0.55%
inhibition [12]: 0.79%
inhibition [13]: 1.71%
inhibition [14]: 0.4%
inhibition [15]: 0.36%
inhibition [16]: 5.69%
inhibition [17]: 6.39%
inhibition [18]: 4.14%
inhibition [19]: 7.64%
inhibition [20]: 2.46%

CC(=O)Nc1cccc(C#Cc2cncnc2Nc2ccc(OCc3cccc(F)c3)c(Cl)c2)c1
inhibition [1]: 0.33%
inhibition [2]: 1.37%
inhibition [3]: -0.46%
inhibition [4]: 0.65%
inhibition [5]: 1.71%
inhibition [6]: 3.82%
inhibition [7]: 1.55%
inhibition [8]: 1.32%
inhibition [9]: 0.75%
inhibition [10]: 0.84%
inhibition [11]: 1.31%
inhibition [12]: 2.57%
inhibition [13]: -1.69%
inhibition [14]: 0.16%
inhibition [15]: -0.79%
inhibition [16]: 4.24%
inhibition [17]: 2.15%
inhibition [18]: 1.42%
inhibition [19]: 1.44%
inhibition [20]: 1.95%

COc1cccc(-n2ncc3c(N/N=C/c4ccc(F)cc4)ncnc32)c1
inhibition [1]: 1.76%
inhibition [2]: 0.08%
inhibition [3]: 0.35%
inhibition [4]: 2.66%
inhibition [5]: 5.43%
inhibition [6]: 5.34%
inhibition [7]: 6.87%
inhibition [8]: 1.15%
inhibition [9]: 1.15%
inhibition [10]: -0.5%
inhibition [11]: 0.1%
inhibition [12]: 0.77%
inhibition [13]: 0.03%
inhibition [14]: 1.85%
inhibition [15]: 2.88%
inhibition [16]: 9.59%
inhibition [17]: 14%
inhibition [18]: 6.43%
inhibition [19]: 13.7%
inhibition [20]: 2.42%
